Laboratory results from PubChem BioAssay (EPA / NIEHS).
Calls of active or inactive are those of the source. The calls were made as follows: active = hit-call score of the fitted dose curve at least 0.9, where 1 is the maximum; inactive = score below 0.9.

Tests used:
Details in all cases: mRNA level, 48 h; actives raise or lower the signal
[1] = read-out: CYP2C9 (gene 1559); assay: LTEA_HepaRG_CYP2C9: Life Technologies and Expression Analysis (LTEA) Assay for CYP2C9 using HepaRG (AID 2283484)
Procedure, shortened: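 Differentiated human HepaRG cells in serum-free induction medium were exposed 48 h to chemicals in 8-point half-log series from 100 uM (0.5% DMSO), in duplicate. CYP2C9 mRNA was measured by qRT-PCR, normalized to ACTB/GAPDH/POLR2A, with bidirectional fitting versus DMSO.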

[2] = read-out: CYP2E1 (gene 1571); assay: LTEA_HepaRG_CYP2E1: Life Technologies and Expression Analysis (LTEA) Assay for CYP2E1 using HepaRG (AID 2283485)
Procedure, shortened: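 HepaRG cells in serum-free induction medium exposed 48 h to test chemicals, 8 half-log concentrations up to 100 uM in 0.5% DMSO, duplicate. CYP2E1 mRNA by qRT-PCR, normalized to ACTB, GAPDH, POLR2A; bidirectional fit versus DMSO.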

[3] = read-out: CYP4A11 (gene 1579); assay: LTEA_HepaRG_CYP4A11: Life Technologies and Expression Analysis (LTEA) Assay for CYP4A11 using HepaRG (AID 2283486)
Procedure, shortened: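 CYP4A11 transcript levels were quantified by TaqMan qRT-PCR after HepaRG human liver cells were treated for 48 hours with test chemicals (top 100 uM, half-log dilutions, 0.5% DMSO). Gain or loss of signal was fitted relative to DMSO.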

[4] = read-out: Cytochrome P450 3A4 (Homo sapiens) (UniProt P08684); assay: LTEA_HepaRG_CYP3A4: Life Technologies and Expression Analysis (LTEA) Assay for CYP3A4 using HepaRG (AID 2283487)
Procedure, shortened: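 CYP3A4 transcript measured by TaqMan qRT-PCR and normalized to three housekeeping genes after 48 h chemical exposure of human HepaRG cells. Top concentration 100 uM, half-log steps, 0.5% DMSO vehicle; gain or loss fitted against DMSO baseline.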

[5] = read-out: DNA damage-inducible transcript 3 (DDIT3), DDIT3 (gene 1649); assay: LTEA_HepaRG_DDIT3: Life Technologies and Expression Analysis (LTEA) Assay for DNA damage-inducible transcript 3 (DDIT3) using HepaRG (AID 2283488)
Procedure, shortened: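 Differentiated human HepaRG cells in serum-free induction medium were exposed in duplicate for 48 h to 8 concentrations (top 100 uM, half-log steps, 0.5% DMSO). DDIT3 mRNA measured by TaqMan qRT-PCR, normalized to ACTB/GAPDH/POLR2A; bidirectional fit versus DMSO.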

[6] = read-out: Early growth response protein 1 (EGR1) transcription factor, EGR1 (gene 1958); assay: LTEA_HepaRG_EGR1: Life Technologies and Expression Analysis (LTEA) Assay for Early growth response protein 1 (EGR1) transcription factor using HepaRG (AID 2283490)
Procedure, shortened: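 Differentiated HepaRG cells in serum-free induction medium exposed 48 hours, duplicate, to 8 half-log concentrations up to 100 uM in 0.5% DMSO. EGR1 mRNA measured by TaqMan qRT-PCR, normalized to ACTB, GAPDH, POLR2A; bidirectional fit versus DMSO.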

[7] = read-out: Ezrin (EZR), EZR (gene 7430); assay: LTEA_HepaRG_EZR: Life Technologies and Expression Analysis (LTEA) Assay for Ezrin (EZR) using HepaRG (AID 2283491)
Procedure, shortened: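 HepaRG, 48 h chemical exposure, 8-pt half-log series from 100 uM, 0.5% DMSO vehicle, duplicates. Read-out: EZR mRNA by TaqMan qRT-PCR (Fluidigm array), housekeeping-normalized; bidirectional curve fit vs DMSO baseline.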

[8] = read-out: Cytochrome P450 3A7 (Homo sapiens) (UniProt P24462); assay: LTEA_HepaRG_CYP3A7: Life Technologies and Expression Analysis (LTEA) Assay for CYP3A7 using HepaRG (AID 2283492)
Procedure, shortened: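 CYP3A7 transcript levels were read by TaqMan qRT-PCR on Fluidigm arrays after 48 h chemical exposure of human HepaRG cells, with housekeeping-gene normalisation. Eight half-log concentrations up to 100 uM in 0.5% DMSO were tested in duplicate.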

[9] = read-out: CYP3A5 (gene 1577); assay: LTEA_HepaRG_CYP3A5: Life Technologies and Expression Analysis (LTEA) Assay for CYP3A5 using HepaRG (AID 2283493)
Procedure, shortened: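 Differentiated HepaRG cells in serum-free induction medium were dosed 48 h with test chemicals (8-point half-log series, top 100 uM, 0.5% DMSO, duplicate). CYP3A5 mRNA measured by qRT-PCR, normalized to ACTB, GAPDH, POLR2A; bidirectional fit versus DMSO.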

[10] = read-out: Fatty Acid-Binding Protein 1 (FABP1), FABP1 (gene 2168); assay: LTEA_HepaRG_FABP1: Life Technologies and Expression Analysis (LTEA) Assay for Fatty Acid-Binding Protein 1 (FABP1) using HepaRG (AID 2283494)
Procedure, shortened: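 Differentiated human HepaRG cells exposed 48 h in serum-free induction medium to eight half-log concentrations up to 100 uM (0.5% DMSO), duplicate. FABP1 mRNA by qRT-PCR, normalised to ACTB, GAPDH, POLR2A; bidirectional fitting against DMSO.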

[11] = read-out: Cytochrome P450 7A1 (Homo sapiens) (UniProt P22680); assay: LTEA_HepaRG_CYP7A1: Life Technologies and Expression Analysis (LTEA) Assay for Cytochrome P450 7A1 (CYP7A1) using HepaRG (AID 2283496)
Procedure, shortened: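 Gene expression endpoint in human HepaRG liver cells treated for 48 h with test chemicals (up to 100 uM, 0.5% DMSO). Values come from bidirectional concentration-response fitting versus DMSO.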

[12] = read-out: Glutathione S-Transferase (GSTA2), GSTA2 (gene 2939); assay: LTEA_HepaRG_GSTA2: Life Technologies and Expression Analysis (LTEA) Assay for Glutathione S-Transferase (GSTA2) using HepaRG (AID 2283497)
Procedure, shortened: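 Differentiated human HepaRG cells were exposed in duplicate for 48 h in serum-free induction medium, 8 points from 100 uM top in half-log steps, 0.5% DMSO. GSTA2 mRNA was measured by TaqMan qRT-PCR, normalized to ACTB, GAPDH and POLR2A; bidirectional fit versus DMSO.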

[13] = read-out: Glutamate-cysteine ligase catalytic (GCLC), GCLC (gene 2729); assay: LTEA_HepaRG_GCLC: Life Technologies and Expression Analysis (LTEA) Assay for Glutamate-cysteine ligase catalytic (GCLC) using HepaRG (AID 2283498)
Procedure, shortened: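 Differentiated HepaRG cells exposed 48 h in serum-free induction medium, eight-point half-log series topping at 100 uM in 0.5% DMSO, duplicates. GCLC mRNA by qRT-PCR normalized to ACTB, GAPDH and POLR2A, fitted bidirectionally versus DMSO.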

[14] = read-out: growth arrest and DNA damage 45 (GADD45G), GADD45G (gene 10912); assay: LTEA_HepaRG_GADD45G: Life Technologies and Expression Analysis (LTEA) Assay for growth arrest and DNA damage 45 (GADD45G) using HepaRG (AID 2283499)
Procedure, shortened: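 HepaRG, 48 h exposure, top 100 uM, half-log 8-point series, 0.5% DMSO vehicle, duplicates. Readout: GADD45G transcript by qRT-PCR (Fluidigm array), housekeeping-normalised (ACTB/GAPDH/POLR2A). Bidirectional curve fit vs DMSO baseline.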

[15] = read-out: Glutamate-cysteine ligase regulatory (GCLM), GCLM (gene 2730); assay: LTEA_HepaRG_GCLM: Life Technologies and Expression Analysis (LTEA) Assay for Glutamate-cysteine ligase regulatory (GCLM) using HepaRG (AID 2283500)
Procedure, shortened: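 Differentiated human HepaRG cells exposed 48 h in serum-free induction medium to 8-point half-log concentrations (top 100 uM, 0.5% DMSO), in duplicate. GCLM mRNA quantified by qRT-PCR, normalized to ACTB, GAPDH, POLR2A; bidirectional fitting versus DMSO.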

[16] = read-out: Heat shock 70 kDa protein 1 (HSPA1A), gene 3303; assay: LTEA_HepaRG_HSPA1A: Life Technologies and Expression Analysis (LTEA) Assay for Heat shock 70 kDa protein 1 (HSPA1A) using HepaRG (AID 2283502)
Procedure, shortened: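 Differentiated human HepaRG cells in serum-free induction medium were exposed in duplicate for 48 h to eight concentrations (top 100 uM, half-log steps, 0.5% DMSO). HSPA1A mRNA was quantified by qRT-PCR, normalized to ACTB, GAPDH and POLR2A, and fitted bidirectionally against DMSO.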

[17] = read-out: Hypoxia-inducible factor 1-alpha (Homo sapiens) (UniProt Q16665); assay: LTEA_HepaRG_HIF1A: Life Technologies and Expression Analysis (LTEA) Assay for Hypoxia-inducible factor 1 (HIF1A) Trancription factor using HepaRG (AID 2283503)
Procedure, shortened: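 HepaRG, 48 h exposure, 8-pt half-log series from 100 uM, 0.5% DMSO vehicle, duplicates. Readout: HIF1A transcript by qRT-PCR (Fluidigm array), housekeeping-normalised. Bidirectional curve fit vs DMSO baseline.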

[18] = read-out: Glutathione S-transferase M3 (GSTM3), GSTM3 (gene 2947); assay: LTEA_HepaRG_GSTM3: Life Technologies and Expression Analysis (LTEA) Assay for Glutathione S-transferase M3 (GSTM3) using HepaRG (AID 2283501)
Procedure, shortened: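 qRT-PCR read-out of GSTM3 transcript, normalized to three housekeeping genes, from human HepaRG cells after 48 h chemical exposure. Eight-point half-log series, top 100 uM, 0.5% DMSO vehicle; gain or loss fitted relative to DMSO baseline.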

Measured: AC50

Sequence of Hypoxia-inducible factor 1-alpha (Homo sapiens) (Q16665 whole entry, looked up): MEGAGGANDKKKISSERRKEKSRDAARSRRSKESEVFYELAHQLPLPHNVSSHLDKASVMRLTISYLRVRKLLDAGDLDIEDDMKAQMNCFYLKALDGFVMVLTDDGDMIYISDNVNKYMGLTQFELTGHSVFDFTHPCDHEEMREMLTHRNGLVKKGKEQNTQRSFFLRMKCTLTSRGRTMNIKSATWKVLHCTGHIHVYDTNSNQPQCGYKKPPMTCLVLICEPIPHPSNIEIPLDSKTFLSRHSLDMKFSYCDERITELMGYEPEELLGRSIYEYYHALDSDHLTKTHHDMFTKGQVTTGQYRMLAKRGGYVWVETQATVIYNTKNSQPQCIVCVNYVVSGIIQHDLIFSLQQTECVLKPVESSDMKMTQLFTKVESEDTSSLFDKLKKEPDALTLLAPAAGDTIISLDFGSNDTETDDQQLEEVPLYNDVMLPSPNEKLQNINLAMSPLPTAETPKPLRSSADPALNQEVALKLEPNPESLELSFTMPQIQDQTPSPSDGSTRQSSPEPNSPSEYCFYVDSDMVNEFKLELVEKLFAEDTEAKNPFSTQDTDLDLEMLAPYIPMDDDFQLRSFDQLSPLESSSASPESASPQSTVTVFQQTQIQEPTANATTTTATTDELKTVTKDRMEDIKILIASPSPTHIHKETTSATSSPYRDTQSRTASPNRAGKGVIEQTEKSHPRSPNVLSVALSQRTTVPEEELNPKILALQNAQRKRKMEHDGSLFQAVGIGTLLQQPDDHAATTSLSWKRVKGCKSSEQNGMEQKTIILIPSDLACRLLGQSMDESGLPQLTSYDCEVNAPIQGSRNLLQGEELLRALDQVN
Sequence of Cytochrome P450 3A4 (Homo sapiens) (P08684 whole entry, looked up): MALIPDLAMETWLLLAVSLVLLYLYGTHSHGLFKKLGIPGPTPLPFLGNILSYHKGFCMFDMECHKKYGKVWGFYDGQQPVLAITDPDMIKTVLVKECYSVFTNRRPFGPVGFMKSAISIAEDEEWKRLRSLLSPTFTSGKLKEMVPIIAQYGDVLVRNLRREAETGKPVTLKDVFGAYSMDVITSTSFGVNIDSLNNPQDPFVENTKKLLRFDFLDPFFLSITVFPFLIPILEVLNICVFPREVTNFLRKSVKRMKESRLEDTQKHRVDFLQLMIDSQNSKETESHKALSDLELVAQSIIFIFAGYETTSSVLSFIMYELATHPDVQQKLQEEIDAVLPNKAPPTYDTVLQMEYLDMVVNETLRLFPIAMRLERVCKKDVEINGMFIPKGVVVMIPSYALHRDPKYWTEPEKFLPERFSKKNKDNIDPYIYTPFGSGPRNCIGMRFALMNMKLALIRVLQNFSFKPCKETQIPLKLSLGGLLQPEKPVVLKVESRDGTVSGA
Sequence of Cytochrome P450 3A7 (Homo sapiens) (P24462 whole entry, looked up): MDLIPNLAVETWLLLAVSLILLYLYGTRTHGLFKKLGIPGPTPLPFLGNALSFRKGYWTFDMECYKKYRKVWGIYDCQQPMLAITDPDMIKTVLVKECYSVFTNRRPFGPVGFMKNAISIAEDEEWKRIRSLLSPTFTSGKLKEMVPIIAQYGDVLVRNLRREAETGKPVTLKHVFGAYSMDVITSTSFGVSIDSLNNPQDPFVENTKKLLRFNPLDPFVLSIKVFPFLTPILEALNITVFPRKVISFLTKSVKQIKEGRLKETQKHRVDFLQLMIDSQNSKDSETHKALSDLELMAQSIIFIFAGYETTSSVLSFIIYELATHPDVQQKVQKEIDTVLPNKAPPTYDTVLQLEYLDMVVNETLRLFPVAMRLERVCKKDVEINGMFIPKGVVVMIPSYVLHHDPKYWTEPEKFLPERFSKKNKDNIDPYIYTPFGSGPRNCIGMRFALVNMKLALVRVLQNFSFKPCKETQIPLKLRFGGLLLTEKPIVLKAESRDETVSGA

COc1cc(OC)nc(Sc2cccc(Cl)c2C(=O)O)n1
active: [2] 29.7 µM | [4] 50 µM
not listed: [18]
inactive: all other assays above

CCCSP(=O)(OCC)SCCC
active: [2] 25.8 µM | [10] 15.5 µM | [11] 22.1 µM
not listed: [4]
inactive: all other assays above

CSc1nnc(C(C)(C)C)c(=O)n1N
active: [2] 23.2 µM
inactive: all other assays above

CCCOc1nn(C(=O)NS(=O)(=O)c2ccccc2C(=O)OC)c(=O)n1C
inactive: all assays above

COP(=O)(OC)OC(Br)C(Cl)(Cl)Br (stereo not drawn)
inactive: all assays above
